Assay results: PubChem BioAssay AID1347087 (National Center for Advancing Translational Sciences (NCATS), 2019)
Several values for one entry are separate records, joined by “and”; a condition that tells them apart may be missing. Equal entries are not always repeated. Results filed as inconclusive are left out. Activity calls are given as the source filed them. Calls come from the whole dose curve.

assay: qHTS for Inhibitors of the Functional Ribonucleoprotein Complex (vRNP) of Lassa (LASV) Arenavirus: LASV Confirmatory Screen - GLuc reporter signal; conditions: LASV minigenome vRNP, Gaussia luciferase reporter; series mostly up to 53.9 µM

Row | SMILES | Potency
1 | CC[C@@H](C(=O)O)[C@@H]1O[C@@H]([C@@H](C)[C@H](O)[C@H](C)C(=O)[C@H](CC)[C@H]2O[C@]3(C=C[C@@H](O)[C@]4(CC[C@@](C)([C@H]5CC[C@](O)(CC)[C@H](C)O5)O4)O3)[C@H](C)C[C@@H]2C)[C@@H](C)C[C@@H]1C | 0.157 µM (active)
2 | O=C1c2ccccc2-n2c1nc1ccccc1c2=O | 2.43 µM (active)
3 | CC1=C(C)C(=O)C(CCCCC#CCCCC#CCO)=C(C)C1=O | 24.3 µM (active)
4 | CC(C)(C)C1CCC(CC2=C(O)c3ccccc3C(=O)C2=O)CC1 (stereo not given) | 6.85 µM (active)
5 | C=C(C)[C@H]1Cc2c(ccc3c2O[C@@H]2COc4cc(OC)c(OC)cc4[C@@H]2C3=O)O1 | 0.0306 µM (active)
6 | CCn1c(-c2nonc2N)nc2cnc(Oc3cccc(NC(=O)c4ccc(OCCN5CCOCC5)cc4)c3)cc21 | 2.73 µM (active)
7 | COc1ccc(Cc2nccc3cc(OC)c(OC)cc23)cc1OC | 3.06 µM (active) and 3.85 µM (active)
8 | CCCCCN=C(N)N/N=C/c1c[nH]c2ccc(OC)cc12 | 8.63 µM (active)
9 | COCCOC(=O)C1=C(C)NC(C)=C(C(=O)OC/C=C/c2ccccc2)C1c1cccc([N+](=O)[O-])c1 (stereo not given) | 27.3 µM (active)
10 | O=C(Nc1ccccc1)c1cc([N+](=O)[O-])ccc1Cl | 24.3 µM (active)
11 | C=C1CC[C@@H]2[C@](C)(CO)[C@H](O)CC[C@@]2(C)[C@@H]1/C=C/C1=CCOC1=O | 21.7 µM (active)
12 | CC12C(=O)OC(=O)C1(C)C1CCC2O1 (stereo not given) | 9.68 µM (active)
13 | Cn1cc(-c2ccncc2)c(-c2ccc(OCc3ccc4ccccc4n3)cc2)n1 | 24.3 µM (active)
14 | CO/C=C(/C(=O)OC)c1ccccc1Oc1cc(Oc2ccccc2C#N)ncn1 | 6.27 µM (active)
15 | CCC(C)c1nccnc1OC (stereo not given) | inactive
16 | CC[C@@]1([C@@H]2O[C@@H]([C@H]3O[C@@](O)(CO)[C@H](C)C[C@H]3C)C[C@H]2C)CC[C@H]([C@]2(C)CC[C@]3(C[C@H](O)[C@@H](C)[C@@H]([C@@H](C)[C@@H](OC)[C@H](C)C(=O)O)O3)O2)O1 | 0.335 µM (active)
17 | CCCCC/C(C=O)=C\c1ccccc1 | inactive
18 | Cc1cc(N)c2ccccc2[n+]1CCCCCCCCCC[n+]1c(C)cc(N)c2ccccc21 | 1.37 µM (active)
19 | Oc1cc(Cl)ccc1Oc1ccc(Cl)cc1Cl | 25 µM (active)
20 | CC(=O)OCC(=O)[C@@]12N=C(C)O[C@H]1C[C@H]1[C@@H]3CCC4=CC(=O)C=C[C@]4(C)[C@@H]3[C@@H](O)C[C@@]12C | inactive
21 | O=C(Nc1ccc([N+](=O)[O-])cc1Cl)c1cc(Cl)ccc1O | 0.968 µM (active)
22 | Cc1ncc([N+](=O)[O-])n1CC(C)O (stereo not given) | inactive
23 | COc1cc2c(cc1OC)CC(=O)N(CCCN(C)C[C@H]1Cc3cc(OC)c(OC)cc31)CC2 | inactive
24 | CC(O)C(O)[C@H]1CNc2nc(N)[nH]c(=O)c2N1 (stereo not given in full) | inactive
25 | C=C(C)C1Cc2c(ccc3c2OC2COc4cc(OC)c(OC)cc4C2C3=O)O1 (stereo not given) | 0.0217 µM (active)
